Each structure is given as a SMILES string. Unmarked numbers belong to inactive results.

One test concerns Sporothrix brasiliensis CBS 133006. The test is described as follows: growth inhibition relative to untreated control; higher = more growth inhibition (more antifungal activity), active = 80 or more; extreme values may be limits of the assay. The settings on record: 1 µM; 48 h. The method in brief: (§1)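 Before testing, the reference isolates were kept in brain heart infusion broth with 2% glucose at 36°C for 7 days to give yeast-form cells. These cells, at 1 x 10^5 CFU/ml, received library compounds at a final 1 μM and were held 48 h at 35°C in 5% CO2. Growth was checked by eye under an inverted light microscope and quantified spectrophotometrically in quadruplicate, and the value is percent growth inhibition versus untreated cells.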
For `CC(Oc1ccccc1)C(=O)Nc1nc(-c2ccccn2)cs1` (stereo unspecified), the growth inhibition was 18%.

For the compound `Nc1cccnc1Nc1ccc(Cl)cc1`, the growth inhibition was 13.8%.

With `COc1ccc(CN2CCOc3ccc(C(C)(O)CN(C)C)cc3C2)cc1C` (stereo unspecified), the growth inhibition is 1.25%.

For the compound `CC(=O)Oc1ccccc1C(=O)Nc1ncc([N+](=O)[O-])s1`, the growth inhibition is 3.5%.

For the compound `COc1ccc(-c2cncc3ccc(C(=O)NCCCn4ccnc4)nc23)cc1`, the growth inhibition was 16%.

`CCCCc1ccc(C(=O)Nc2nccc3ccccc23)nc1`: the growth inhibition was 23.5%.

In the case of `c1ccc(-c2[nH]c3ccccc3c2C(c2ccccn2)N2CCCC2)cc1` (stereo unspecified), the growth inhibition is 4.25%.

For the compound `CCOc1ccc2cc(-c3nn(CC4CCN(C)CC4)c4ncnc(N)c34)ccc2c1`, the growth inhibition is 1.75%.

Take `CN1CCC(NCc2cccc(-c3ccc(S(=O)(=O)NCc4ccccc4)cc3)c2)CC1`: the growth inhibition was 8%.

Regarding `CCc1ccc([C@@H]2C[C@H](C(F)(F)F)n3ncc(C(=O)NCc4ccc(OC)cc4)c3N2)cc1`, the growth inhibition was 15.5%.

As to `O=C(Nc1nnc(-c2ccc(Cl)cc2)o1)c1cccc(C(F)(F)F)c1`, the growth inhibition is 100% (active).

As to `CCC(C)NC(=O)c1ccc(NC(=O)C2(c3ccccc3)CCCC2)cc1` (stereo unspecified), the growth inhibition was 5.5%.

`O=C(CN1CCOCC1)Nc1ccc2ncnc(Nc3ccc(OCc4cccc(F)c4)c(Cl)c3)c2c1`: the growth inhibition is 8.25%.

On to `CN1CCN(c2nccc3nc(-c4ccc(F)c(F)c4)[nH]c23)CC1`, for which the growth inhibition is 0%.

`O=C1N(Cc2cc3ccccc3s2)CC2CN(Cc3ccccc3)CCN12` (stereo unspecified): the growth inhibition is 22%.

`CCc1ccc(C(NCc2nc(N)nc(N(C)C)n2)C(C)C)cc1` (stereo unspecified): the growth inhibition is 0%.

Take `COc1cc(-c2cc(-c3ccc(S(C)(=O)=O)cc3)cnc2N)ccc1O`: the growth inhibition is 17.8%.

Turning to `CC(C)=CCC/C(C)=C/CNCCNC1C2CC3CC(C2)CC1C3` (stereo unspecified), the growth inhibition is 44.2%.

For `Cc1cccc(Cn2ccc(NC(=O)c3ccc4c(c3)OCO4)n2)c1`, the growth inhibition was 7.5%.

For `CCOc1ccc(-c2nc(NC(=O)CS(=O)(=O)c3ccccc3)sc2C)cc1`, the growth inhibition was 5.25%.

In the case of `CC1=Nc2ccc(Cl)cc2C(c2ccccc2)N1CCNC(=O)CN(C)C` (stereo unspecified), the growth inhibition is 22.8%.

In the case of `CN1CCN(S(=O)(=O)c2ccc(-c3ccc4c(Nc5ccc6nn[nH]c6c5)ccnc4c3)cc2)CC1`, the growth inhibition is 4.25%.

Turning to `NCC(=O)N1CCn2c(nc(-c3ccccc3)c2Nc2ccc3c(c2)OCO3)C1`, the growth inhibition is 0%.

Turning to `O=C(NCc1ccco1)N1CCN(Cc2ccc(Cl)s2)CC1`, the growth inhibition is 0%.

On to `COc1ccc(C2CC(c3cccs3)=NN2C(=O)c2ccco2)cc1OC` (stereo unspecified), for which the growth inhibition is 0%.

As for `c1coc(CNc2nc(N3CCCCC3)nc3ccccc23)c1`, the growth inhibition was 4.25%.

On to `NC(=O)c1cc(-c2ccsc2)ccc1OCCOc1ccccc1`, for which the growth inhibition is 7.25%.

Turning to `Cc1ncc(-c2ccnc(Nc3ccc(S(C)(=O)=O)cc3)n2)n1C(C)C`, the growth inhibition is 37%.

Take `Cc1nc(-c2ccccn2)nc(N(C)CCc2ccccc2)c1Cl`: the growth inhibition was 80.8% (active).

Regarding `CN(C)CCNC(=O)N1CCCN(c2ncnc3cc(-c4ccccc4)sc23)CC1`, the growth inhibition is 10.5%.

As to `CN1CCCC1CCO[C@](C)(c1ccccc1)c1ccc(Cl)cc1` (stereo partly specified), the growth inhibition was 11.8%.

For the compound `CC(C(=O)Nc1ccc2oc(-c3ccncc3)nc2c1)c1ccccc1` (stereo unspecified), the growth inhibition is 15.2%.

For `FC(F)(F)c1cccc(-c2nc3c(NCc4ccncc4)nccc3[nH]2)c1`, the growth inhibition is 38%.

`CCOc1ccc2cc(-c3nn(C(C)(C)C)c(N)c3C(N)=O)cnc2c1`: the growth inhibition is 0%.

Turning to `O=C(NCc1cc(Cl)cc(Cl)c1)c1c(C(F)(F)F)nc2ccccn12`, the growth inhibition is 21.5%.

In the case of `CC(C)C(C(=O)Nc1ccc(S(=O)(=O)N(C)C)cc1)c1ccc(Cl)cc1` (stereo unspecified), the growth inhibition was 17.5%.

In the case of `COc1ccc(-c2nnc3ccc(-c4cccc(C(C)C)c4)cn23)cc1OC`, the growth inhibition is 17%.

With `COc1cc(C(F)(F)F)nc2ccc(C)c(N)c12`, the growth inhibition is 6.75%.

The test system of another test is Sporothrix schenckii ATCC 32286. The test is described as above. The settings on record: 1 µM; 48 h. The method in brief:
as §1
On to `CC(Oc1ccccc1)C(=O)Nc1nc(-c2ccccn2)cs1` (stereo unspecified), for which the growth inhibition is 0%.

Regarding `Nc1cccnc1Nc1ccc(Cl)cc1`, the growth inhibition was 0%.

For `COc1ccc(CN2CCOc3ccc(C(C)(O)CN(C)C)cc3C2)cc1C` (stereo unspecified), the growth inhibition was 16%.

On to `CC(=O)Oc1ccccc1C(=O)Nc1ncc([N+](=O)[O-])s1`, for which the growth inhibition is 14%.

For the compound `COc1ccc(-c2cncc3ccc(C(=O)NCCCn4ccnc4)nc23)cc1`, the growth inhibition is 16.5%.

Consider `CCCCc1ccc(C(=O)Nc2nccc3ccccc23)nc1`, for which the growth inhibition was 1%.

Take `c1ccc(-c2[nH]c3ccccc3c2C(c2ccccn2)N2CCCC2)cc1` (stereo unspecified): the growth inhibition was 12.2%.

Regarding `CCOc1ccc2cc(-c3nn(CC4CCN(C)CC4)c4ncnc(N)c34)ccc2c1`, the growth inhibition was 15.8%.

With `CN1CCC(NCc2cccc(-c3ccc(S(=O)(=O)NCc4ccccc4)cc3)c2)CC1`, the growth inhibition was 13.5%.

Consider `CCc1ccc([C@@H]2C[C@H](C(F)(F)F)n3ncc(C(=O)NCc4ccc(OC)cc4)c3N2)cc1`, for which the growth inhibition is 12.2%.

For the compound `O=C(Nc1nnc(-c2ccc(Cl)cc2)o1)c1cccc(C(F)(F)F)c1`, the growth inhibition was 85.5% (active).

On to `CCC(C)NC(=O)c1ccc(NC(=O)C2(c3ccccc3)CCCC2)cc1` (stereo unspecified), for which the growth inhibition is 4.25%.

Regarding `O=C(CN1CCOCC1)Nc1ccc2ncnc(Nc3ccc(OCc4cccc(F)c4)c(Cl)c3)c2c1`, the growth inhibition was 15.8%.

With `CN1CCN(c2nccc3nc(-c4ccc(F)c(F)c4)[nH]c23)CC1`, the growth inhibition is 0%.

With `O=C1N(Cc2cc3ccccc3s2)CC2CN(Cc3ccccc3)CCN12` (stereo unspecified), the growth inhibition is 4.5%.

Consider `CCc1ccc(C(NCc2nc(N)nc(N(C)C)n2)C(C)C)cc1` (stereo unspecified), for which the growth inhibition was 8.75%.

As for `COc1cc(-c2cc(-c3ccc(S(C)(=O)=O)cc3)cnc2N)ccc1O`, the growth inhibition was 19.8%.

`CC(C)=CCC/C(C)=C/CNCCNC1C2CC3CC(C2)CC1C3` (stereo unspecified): the growth inhibition is 22.2%.

For `Cc1cccc(Cn2ccc(NC(=O)c3ccc4c(c3)OCO4)n2)c1`, the growth inhibition was 7.25%.

For `CCOc1ccc(-c2nc(NC(=O)CS(=O)(=O)c3ccccc3)sc2C)cc1`, the growth inhibition is 0.5%.

As to `CC1=Nc2ccc(Cl)cc2C(c2ccccc2)N1CCNC(=O)CN(C)C` (stereo unspecified), the growth inhibition was 0%.

As to `CN1CCN(S(=O)(=O)c2ccc(-c3ccc4c(Nc5ccc6nn[nH]c6c5)ccnc4c3)cc2)CC1`, the growth inhibition is 7.5%.

For `NCC(=O)N1CCn2c(nc(-c3ccccc3)c2Nc2ccc3c(c2)OCO3)C1`, the growth inhibition was 0.5%.

For the compound `O=C(NCc1ccco1)N1CCN(Cc2ccc(Cl)s2)CC1`, the growth inhibition was 0.25%.

Regarding `COc1ccc(C2CC(c3cccs3)=NN2C(=O)c2ccco2)cc1OC` (stereo unspecified), the growth inhibition was 18.8%.

As to `c1coc(CNc2nc(N3CCCCC3)nc3ccccc23)c1`, the growth inhibition is 13.5%.

Take `NC(=O)c1cc(-c2ccsc2)ccc1OCCOc1ccccc1`: the growth inhibition is 12.2%.

Regarding `Cc1ncc(-c2ccnc(Nc3ccc(S(C)(=O)=O)cc3)n2)n1C(C)C`, the growth inhibition was 2.5%.

In the case of `Cc1nc(-c2ccccn2)nc(N(C)CCc2ccccc2)c1Cl`, the growth inhibition was 34.8%.

Take `CN(C)CCNC(=O)N1CCCN(c2ncnc3cc(-c4ccccc4)sc23)CC1`: the growth inhibition is 13.2%.

As to `CN1CCCC1CCO[C@](C)(c1ccccc1)c1ccc(Cl)cc1` (stereo partly specified), the growth inhibition is 14.8%.

In the case of `CC(C(=O)Nc1ccc2oc(-c3ccncc3)nc2c1)c1ccccc1` (stereo unspecified), the growth inhibition was 0.5%.

Take `FC(F)(F)c1cccc(-c2nc3c(NCc4ccncc4)nccc3[nH]2)c1`: the growth inhibition was 4%.

In the case of `CCOc1ccc2cc(-c3nn(C(C)(C)C)c(N)c3C(N)=O)cnc2c1`, the growth inhibition is 2.5%.

`O=C(NCc1cc(Cl)cc(Cl)c1)c1c(C(F)(F)F)nc2ccccn12`: the growth inhibition was 11.2%.

Consider `CC(C)C(C(=O)Nc1ccc(S(=O)(=O)N(C)C)cc1)c1ccc(Cl)cc1` (stereo unspecified), for which the growth inhibition is 0.5%.

Regarding `COc1ccc(-c2nnc3ccc(-c4cccc(C(C)C)c4)cn23)cc1OC`, the growth inhibition is 16.8%.

Take `COc1cc(C(F)(F)F)nc2ccc(C)c(N)c12`: the growth inhibition is 14.5%.

The values above are taken from the supplement of paper PMC7556523.
